Most compounds without a hit are left out; they make up all but 2.2% or so of the library.
CSC inhib: blocks cancer stem cells; cancer stem cell-like cells viability, luminescence; inhibition, % at 7.5 µM; hit rate 1.1% among 300,000; AID 2717; in the data active = inhibition above about 75%; tested in HMLE shEcad cells
PfHsp90 set2: growth inhibition of yeast expressing Plasmodium Hsp90 | hit rate 0.32% among 310,000 | AID 504621 | S. cerevisiae expressing PfHsp90, BacTiter-Glo ATP, 48 h; yeast lacking PDR1 and PDR3 efflux regulators | inhibition, % at 9.4 µM;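 active = every replicate shows inhibition above about 80%, whatever the replicate mean, limit read from the data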;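 note: 0% = DMSO neutral controls and 100% = 20 µM radicicol positive controls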
Beta apoptosis: beta cell apoptosis inhibition | INS-1E cytokine-induced death, ATP luminescence, 48 h; percent of positive-control rescue, neutral wells zero | protection from apoptosis, % (test concentration not listed) | hit rate 0.8% among 300,000;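 active = Every replicate reaches about 75%, or at least half do and their mean reaches it too, limit read from the data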;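 note: 0% = cytokine-treated negative control wells and 100% = positive control rescue; higher means more ATP so stronger rescue from cytokine killing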
Calb FLC: C. albicans growth modulation with fluconazole. C. albicans CaCi-2 (fluconazole-resistant clinical isolate) + fluconazole, Alamar Blue growth, 48 h. growth inhibition, % (concentration not given with the values). hit rate 0.57% among 300,000;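 active = growth inhibition above about 58% in most replicates, limit read from the data, passing the limit was not always enough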;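 note: all wells also contain fluconazole at 8 µg/ml as a sub-toxic cotreatment; 0% = median of DMSO wells and 100% = median of geldanamycin control wells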
Shn3 3UTR inh: reduces Shn3 3'UTR luciferase signal in osteoblasts. Clone20 osteoblast Shn3 3'UTR firefly luciferase, 24 h. hit rate 0.52% among 360,000. inhibition, % at 12.5 µM;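 active = mean inhibition of at least 75% with every replicate also reaching 75%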;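 note: 0% = median of neutral control wells and 100% = pilot-screen positive control compound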
Starred values were filed as active, the others as inactive; . = no result given.

SMILES | CSC inhib | PfHsp90 set2 | Beta apoptosis | Calb FLC | Shn3 3UTR inh
CCN(CC)c1ccc2nc3ccccc3[n+](CC)c2c1 | 25.7 | 29.2 | 98.9* | 90.0* | 19.6
COc1ccccc1NC(=O)CN1CCN(c2ccccc2F)CC1 | -2.8 | -16.2 | 1.1 | -1.5 | 6.0
CC(C)(C)c1ccc(SCC(N)=O)cc1 | 13.3 | -20.3 | -6.7 | 80.8* | -21.1
OC(c1cc(-c2ccc(Cl)cc2)nc2ccccc12)C1CCCCN1 (configuration not stated) | 116.3* | -0.9 | 120.9* | 93.9* | 9.8
Cn1c(SCC(=O)N2CCc3ccccc3C2)nnc1-c1ccncc1 | -17.4 | 6.1 | -4.6 | 56.9* | 3.3
Fc1ccc(-n2nnnc2-c2cnc(-c3cccs3)nc2C(F)(F)F)cc1 | 21.9 | . | 26.0 | -7.6 | 90.4*
CCCS(=O)(=O)c1c(S(=O)(=O)CCC)c2c(C)cccn2c1C(N)=O | -12.5 | -5.7 | -8.8 | 21.8 | 4.6
CN1/C(=C/C(=S)NC(=O)C2CCC2)C(C)(C)c2ccccc21 | 7.9 | -37.6 | 59.5 | -5.4 | 42.9
FC(F)(F)c1cccc(Cn2c3[n+](c4ccc(C(F)(F)F)cc42)CCCCC3)c1 | -0.8 | -55.9 | 7.0 | -27.3 | 8.1
CCN(CC)C(=O)N1CCN(c2c([N+](=O)[O-])c(=O)oc3ccccc23)CC1 | -5.1 | 34.6 | 1.9 | . | -22.9
O=C1C(F)=CC(COC(c2ccccc2)(c2ccccc2)c2ccccc2)OC1n1cc(F)c(=O)[nH]c1=O (configuration not stated) | . | 101.9* | . | . | 97.7*
Nc1ccc(O)c2c1C(=O)c1ccccc1C2=O | -9.2 | -32.4 | 19.6 | -4.7 | -7.8
COc1cccc(/C=C2\SC(=S)N(NS(=O)(=O)c3ccc(C)cc3)C2=O)c1OC | 3.4 | -5.3 | -1.0 | 21.4 | 10.3
CCCCCCC(=O)N(O)C1CC(=O)N(c2ccc(C)cc2)C1=O (configuration not stated) | 7.9 | 106.2* | -12.0 | -18.8 | 7.0
O=C1CC2(CCN(C(=O)c3ccccc3F)CC2)Oc2ccccc21 | -13.8 | -4.4 | -3.7 | -15.9 | 87.3*
CC(C)COC(=O)c1cccc2c1-c1ccccc1/C2=N\O | 120.1* | -24.9 | -2.3 | -6.0 | -4.1
O=[N+]([O-])c1cc(CN2CCCC2)c2cccnc2c1O | 33.5 | -21.5 | 4.7 | . | -27.2
C[C@H]1[C@H](C)CC[C@]2(C)CC[C@]3(C)C(=CC[C@@H]4[C@@]5(C)CC[C@@H](O)[C@](C)(C(=O)O)[C@@H]5CC[C@]43C)[C@H]12 | 76.5* | . | -4.4 | . | .
Cc1ccc(-c2nc(Nc3cccc(O)c3)c3ccccc3n2)cc1 | 111.7* | 25.9 | -0.2 | 0.3 | 7.9
COc1cccc(/C=N/NC(=O)C(=O)N/N=C/c2cccc(OC)c2O)c1O | . | -9.2 | . | . | 58.4
O=C(O)CN1C(=O)/C(=C\c2cc(Br)ccc2OCc2ccc(Cl)cc2)SC1=S | 98.3* | 24.5 | -5.0 | 0.0 | -15.7
Cc1cccc(CN2C(=O)c3ccccc3S(=O)(=O)c3ccc(C(=O)NCCCN4CCCC4)cc32)c1 | . | 9.2 | . | 0.3 | -2.3
COc1ccc(/C=C2/C(=O)N(c3nc4ccccc4s3)N=C2CSc2ccc(Cl)cc2)cc1 | 91.9* | 5.3 | -0.8 | -17.4 | 3.2
CCOc1ccc(S(=O)(=O)N2CCCCC2)cc1NS(=O)(=O)c1cccs1 | . | 7.2 | -5.6 | . | -5.6
COc1ccc(Cl)cc1NC(=O)CN(C)C1CCS(=O)(=O)C1 (configuration not stated) | . | -10.7 | . | . | -7.1
SMILES | CSC inhib | PfHsp90 set2 | Beta apoptosis | Calb FLC | Shn3 3UTR inh
O=C(NCCCCCNC(=O)c1cccnc1)c1cccnc1 | 7.5 | -9.8 | 10.1 | -4.6 | 12.2
Cc1cccc(NC(=S)NNC(=O)c2csc(C(C)C)c2)c1 | 1.3 | 11.8 | -1.4 | 92.1* | -66.2
O=C(Oc1cc2oc(=O)cc(-c3ccccc3)c2cc1Cl)C1CCCCC1 | -2.3 | -160.3 | 0.8 | 76.8* | -5.3
CCCCCCSc1cccc(-c2nc3ccc(Cl)cn3c2NCc2ccccc2)c1 | 75.9* | -2.3 | 6.9 | -1.1 | -26.2
CN1CCc2c(sc(NC(=O)c3ccc(S(=O)(=O)N4CCCC4)cc3)c2C(N)=O)C1 | 2.2 | 6.3 | -1.8 | -5.0 | -2.0
Clc1ccc(OCc2cn3cccnc3n2)c2ncccc12 | . | 19.3 | . | 7.5 | -7.2
CCOC(=O)N/N=C\c1ccc([N+](=O)[O-])o1 | 2.1 | -20.7 | -9.3 | 22.1 | -6.7
CCS(=O)(=O)Nc1ccc(-c2cc(-c3ccccc3)c3cc(C)ccc3n2)cc1 | 85.2* | 69.1 | 5.3 | -1.6 | 0.5
O=C(NCCCN1CCOCC1)c1ccc(Sc2ccc(Br)cc2)c([N+](=O)[O-])c1 | 76.2* | -40.4 | 8.1 | -1.6 | -14.9
O=C1/C(=C\c2cccc(O)c2O)SC(=S)N1Cc1ccccc1 | 85.9* | 108.4* | -1.7 | 3.0 | 32.7
CCOc1ccc(N(C)c2ccc(/C=C3/SC(=S)NC3=O)cc2)cc1 | 97.3* | 0.7 | 1.0 | 13.4 | -3.0
Cc1ccccc1OCC(=O)N/N=C/c1ccc([N+](=O)[O-])o1 | -8.5 | -12.3 | 7.4 | 29.6 | -12.9
CS(=O)(=O)c1sc(C#N)c2c1C(=O)CC(c1ccccc1)C2 (configuration not stated) | 109.6* | -59.4 | 39.1* | 0.4 | 45.9
Cc1cc2oc(=O)cc(CN3CCCCC3C)c2cc1C (configuration not stated) | -3.1 | 11.2 | 4.2 | -6.3 | 23.2
COc1ccc(S(=O)(=O)N2CCC(C(=O)Nc3ccc(S(=O)(=O)N4CCCC4)cc3)CC2)cc1OC | -16.4 | . | 4.8 | 2.6 | -7.7
CC(C)Cc1nnc(NC(=O)CCC(=O)N2CCN(c3ccccc3F)CC2)s1 | -19.5 | -0.9 | -5.5 | 1.7 | -9.5
Oc1cc(OCc2ccccc2)ccc1-c1[nH]ncc1-c1ccccc1 | 46.6 | 105.0* | 5.0 | 10.2 | 34.8
Cc1nn(-c2ccccc2)c(C)c1C(=O)OC(C)C(=O)NC1CCCCC1 (configuration not stated) | 2.1 | . | -4.8 | . | 83.2*
Cc1cccc(NC(=O)CCC(=O)N/N=C/c2ccc(O)cc2O)c1 | 79.3* | 7.9 | -0.3 | 6.2 | -52.9
CC(C)(Oc1ccc(Cl)cc1)C(=O)NC1=NN(c2ccccc2)C(=O)C1 | 112.5* | 11.1 | -2.3 | 27.2 | -29.7
COc1cc2c(cc1OC)CN(C(=O)CSc1ccccc1C)CC2 | -14.8 | -15.0 | -10.7 | . | 2.8
COCc1nnc(NC(=O)c2ccc(S(=O)(=O)N3CCCc4ccccc43)cc2)o1 | 50.4 | 8.7 | 13.7 | 91.6* | 16.0
Cc1cc(OCCn2ccnc2)cc(C)c1Cl | -6.6 | -33.6 | -6.7 | -13.4 | -4.0
O=C(Nc1ccc2c(c1)OCO2)C(=O)c1c[nH]c2ccccc12 | -10.8 | 16.0 | -1.5 | -8.8 | -64.7
Cc1cccc(N/N=C/c2ccncc2)c1 | 16.0 | -4.1 | -2.3 | -1.3 | -81.4
CC(=O)c1cccc(OCc2cc(C(=O)NCc3nc(C)c(C)s3)no2)c1 | -4.7 | -19.9 | -7.2 | 1.7 | -58.0
Cc1sc2ncnc(NCC3CCCO3)c2c1C (configuration not stated) | -2.7 | 5.4 | 4.6 | 0.3 | 46.3
CCOC(=O)Nc1ccc(C(=O)/C=C/c2ccccc2)cc1 | 21.7 | 6.4 | 16.4 | 1.3 | -28.3

Source: PubChem
